Most compounds without a hit are left out; they make up all but 8% or so of the library.
MCF10A rerep = A quantitative high throughput screen for small molecules that induce DNA re-replication in MCF 10a normal breast cells; MCF 10A DNA re-replication, Hoechst nuclear intensity, 48 h; Potency, µM (series often up to 46.1 µM), hits mostly activators; actives 2.9% (n = 350,000); note: nearly all actives have a fitted effect of over 50% in size
HT1080-NT tox = qHTS for induction of synthetic lethality in tumor cells producing 2HG: qHTS for the HT-1080-NT fibrosarcoma cell line; HT-1080-NT fibrosarcoma viability, CellTiter-Glo ATP luminescence, 48 h; Potency, µM (series often up to 46.1 µM), most hits filed as cytotoxic; actives 1.6% (n = 360,000); AID 686970, 2013;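 note: NT is the 2HG producing partner of a matched IDH1 knockdown line; nearly all actives have a fitted effect of over 55% in size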
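Toxicity toward the 2HG-producing NT line was scored as %Activity, normalised to DMSO and no-cell wells, from CellTiter-Glo luminescence after 48 hours' treatment.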
KB-3-1 cytotox = qHTS assay for MDR1-selective chemotherapeutics: Primary screen using the parental adenocarcinoma cell KB-3-1 | KB-3-1 viability, CellTiter-Glo ATP luminescence, 72 h | Potency, µM (doses to about 46.1 µM), usual class: cytotoxic | actives 1.4% (n = 400,000); note: nearly all actives have a fitted effect of over 60% in size
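KB-3-1 parental drug-naive adenocarcinoma cells in DMEM/10% FBS, incubated 72 h at 37 C with pin-transferred compounds across a concentration series. Viability by CellTiter-Glo luminescence; concentration-response curves fitted after normalization.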
HT1080 IDH1KD tx = qHTS for induction of synthetic lethality in tumor cells producing 2HG: qHTS for the HT-1080-IDH1KD cell line; HT-1080 IDH1 knockdown viability, ATP luminescence, 48 h; Potency, µM (highest dose often 46.1 µM), hits mostly cytotoxic; actives 2% (n = 360,000); AID 686971, 2013
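Luminescent ATP read-out (CellTiter-Glo, 10 min at room temperature) after 48 h compound exposure at 37 °C gave viability of IDH1-knockdown HT-1080 cells. Activity was normalised to DMSO and cell-free wells, then fitted as concentration-response curves.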
SW480 rereplic = A quantitative high throughput screen for small molecules that induce DNA re-replication in SW480 colon adenocarcinoma cells; AID 624297, 2012; Potency, µM (titrated, usually from 46.1 µM), actives largely listed as activators; actives 1.8% (n = 340,000); SW480 DNA re-replication, Hoechst DNA content imaging, 48 h; note: nearly all actives have a fitted effect of over 55% in size
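Treated cells incubate 48 hr (37 C, 5% CO2), are stained 40 min with Hoechst, and nuclear fluorescence is enumerated; a rise in nuclei with high DNA signal marks re-replication.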
KB-V1 MDR tox = qHTS assay for MDR1-selective chemotherapeutics: Primary screen using the drug-selected MDR subline cells KB-V1; KB-V1 MDR cells viability, CellTiter-Glo, 72 h; actives 3.4% (n = 400,000); Potency, µM (highest dose often 46.1 µM), actives largely listed as cytotoxic; AID 1347076, 2019; note: nearly all actives have a fitted effect of over 60% in size
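Potencies derive from concentration-effect curves fitted to normalized luminescence (CellTiter-Glo) of KB-V1 cells treated for 72 h at 37 degrees C in phenol-red-free DMEM containing 10% FBS.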
Large screens that a line does not name were inactive. Calls come from the whole dose curve; as a rule, active = well fitted curve in the direction sought with a large enough effect; inconclusive = small, poorly fitted or top-dose-only effect, or another doubt; inactive = no such curve, though single readings can be large; an effect the other way counts as inactive or inconclusive.

C=CCn1c(SCC(=O)N(CC)C2CCS(=O)(=O)C2)nc2scc(-c3ccccc3)c2c1=O (stereo not given)	MCF10A rerep inconclusive, KB-V1 MDR tox 10µM
Cc1ccc(NC(=S)N/N=C2/CCCCc3ccccc32)cc1	MCF10A rerep inconclusive
O=C(c1ccco1)N1CCN(Cc2nc3ccccc3c(=O)n2-c2ccc(F)cc2)CC1	KB-V1 MDR tox inconclusive
COc1ccccc1CNc1nc(NCc2cccs2)nc2ccsc12	HT1080-NT tox inconclusive, HT1080 IDH1KD tx inconclusive (no result: MCF10A rerep, SW480 rereplic)
CC1CCc2nc(NC(=O)CN3CCN(Cc4ccc5c(c4)OCO5)CC3)sc2C1 (stereo not given)	MCF10A rerep 13µM, HT1080-NT tox inconclusive, KB-3-1 cytotox inconclusive, HT1080 IDH1KD tx inconclusive
CCNC(=S)N1CCC(C(N)=O)CC1	none
CC(C)[C@@H](C(=O)N[C@@H](Cc1ccccc1)C(=O)O)N1C(=O)N2CCc3c([nH]c4ccccc34)[C@@]2(C)C1=O	none
COc1ccccc1S(=O)(=O)Cc1ccc(C(=O)NC2CCCCC2)o1	KB-V1 MDR tox 14.6µM
CN1C(=O)/C(=C/c2ccccc2Cl)Sc2ccc(C(=O)NCc3cccnc3)cc21	MCF10A rerep 21µM, HT1080-NT tox inconclusive, HT1080 IDH1KD tx inconclusive
CCC(CC)C(=O)Nc1cccc(C(=O)N2CCCCCC2)c1	MCF10A rerep 20.6µM, SW480 rereplic inconclusive, KB-V1 MDR tox inconclusive
CCS(=O)(=O)c1ncc(Cl)c(C(=O)Nc2ccc(S(=O)(=O)N3CCC(C)CC3)cc2)n1	MCF10A rerep 1.8µM, HT1080-NT tox 2.9µM, KB-3-1 cytotox inconclusive, HT1080 IDH1KD tx 3.7µM, SW480 rereplic inconclusive, KB-V1 MDR tox 10µM
CC(C)N1CCC(N2CCN(Cc3ccc(-c4ccc(Cl)cc4)o3)CC2CCO)CC1 (stereo not given)	HT1080-NT tox 16µM, KB-3-1 cytotox inconclusive, HT1080 IDH1KD tx 21µM, SW480 rereplic inconclusive
COc1cccc(NC(=O)c2nc(S(C)(=O)=O)ncc2Cl)c1	MCF10A rerep 5.8µM, HT1080-NT tox 5.2µM, HT1080 IDH1KD tx 8.2µM, SW480 rereplic 2.3µM
CC1(C)CC(N2CCN(c3ccccc3)CC2)=CC(=[N+]2CCCC2)C1	HT1080-NT tox 1.1µM, KB-3-1 cytotox 12µM, HT1080 IDH1KD tx 14µM
O=S(=O)(Nc1ccc(Cl)cn1)c1ccccc1	none
N/C(=N\c1nc2ccccc2o1)NC(=O)c1ccccc1NC(=O)c1ccccc1	MCF10A rerep inconclusive, HT1080-NT tox inconclusive, HT1080 IDH1KD tx inconclusive
Clc1cccc(N2CCN(c3ncnc4c3nc3n4CCCCC3)CC2)c1	KB-3-1 cytotox 13µM, KB-V1 MDR tox 15µM (no result: MCF10A rerep, HT1080-NT tox, HT1080 IDH1KD tx, SW480 rereplic)
CN(c1ccccc1)S(=O)(=O)c1ccc(NC(=O)c2nc(S(C)(=O)=O)ncc2Cl)cc1	MCF10A rerep inconclusive, HT1080-NT tox inconclusive, KB-3-1 cytotox inconclusive, HT1080 IDH1KD tx 12µM, SW480 rereplic 9.2µM, KB-V1 MDR tox inconclusive
COc1ccc(CN(C(=O)c2oc3ccccc3c2C)C2CCS(=O)(=O)C2)cc1OC (stereo not given)	none
CCn1c(CNc2ccc(OC)cc2)nnc1SCC(=O)N1CCCc2ccccc21	none
O=C1CSC(c2cn(-c3ccccc3)nc2-c2ccccc2)N1Cc1ccco1 (stereo not given)	MCF10A rerep 21µM, HT1080-NT tox inconclusive, KB-3-1 cytotox inconclusive, HT1080 IDH1KD tx inconclusive, KB-V1 MDR tox inconclusive
COc1ccc2c(c1)CCN1C2CCN2C(=O)CCC21 (stereo not given)	MCF10A rerep inconclusive
O=C1C(Cl)=C(Nc2ccc(O)cc2)C(=O)c2ccccc21	MCF10A rerep 2.91µM, HT1080-NT tox 6.51µM, KB-3-1 cytotox inconclusive, HT1080 IDH1KD tx 16.4µM, KB-V1 MDR tox inconclusive
COc1ccc(/C=C/C(=O)O/N=C(\N)c2cccnc2)cc1OC	none
Cc1ccc(N2C(=O)C(Cl)=C(N3CCCCCC3)C2=O)c(C)c1	none
COc1cc(C(C)=O)ccc1OCC(=O)OC(C)C(=O)c1ccc(F)cc1 (stereo not given)	none
CC(=O)N(C(C)=O)c1ncnc2c1c(-c1ccc(Cl)cc1)nn2C(C)(C)C	MCF10A rerep inconclusive, HT1080-NT tox inconclusive, KB-3-1 cytotox inconclusive, HT1080 IDH1KD tx 15µM, KB-V1 MDR tox inconclusive
O=C(Nc1ccon1)Nc1ccc(F)cc1F	none
Cc1nn(CC(C)C)c(Cl)c1C(=O)N(c1ccc(Cl)cc1F)S(C)(=O)=O	MCF10A rerep 21µM, HT1080-NT tox inconclusive, KB-V1 MDR tox inconclusive
CC(=O)Nc1ccc(NC(=O)CSc2nnc(-c3cc(C)[nH]n3)n2N)cc1	KB-V1 MDR tox inconclusive
Cc1sc2ncnc(N3CCC(C(=O)Nc4ccc(Br)cc4Br)CC3)c2c1C	KB-3-1 cytotox inconclusive, KB-V1 MDR tox 5.8µM
CCc1ccccc1NC(=O)CN(c1ccc(OC)cc1)S(=O)(=O)c1c(C)n[nH]c1C	KB-3-1 cytotox inconclusive (no result: MCF10A rerep, HT1080-NT tox, HT1080 IDH1KD tx, SW480 rereplic)
COc1cccc(CNC(=O)C2CCN(S(=O)(=O)c3ccc(F)cc3)CC2)c1	KB-V1 MDR tox 23.1µM
O=C(Nc1ccc(Cl)cn1)C1CCCN(c2ncnc3c2nc2n3CCCCC2)C1 (stereo not given)	SW480 rereplic 26µM, KB-V1 MDR tox inconclusive
O=C(CC(O)(c1ccccc1)c1ccccc1)Nc1ccccn1	KB-V1 MDR tox 15µM
COC(=O)CNC(=O)C1CC(=O)N(CCc2ccc(F)cc2)C1 (stereo not given)	SW480 rereplic inconclusive, KB-V1 MDR tox inconclusive
COc1ccc2cc(-c3cc(C(=O)O)c4ccccc4n3)ccc2c1	HT1080-NT tox inconclusive, KB-3-1 cytotox 15µM, HT1080 IDH1KD tx inconclusive
Fc1ccc2[nH]c3c(NCc4ccco4)ncnc3c2c1	KB-3-1 cytotox inconclusive (no result: MCF10A rerep, HT1080-NT tox, HT1080 IDH1KD tx, SW480 rereplic)
CCOc1ccc(C(=O)c2ccccc2C(=O)O)cc1OCC	KB-V1 MDR tox inconclusive
COc1ccc(-c2cc(C(=O)Nc3c(C)nn(Cc4ccc(F)cc4)c3C)no2)cc1OC	none (no result: MCF10A rerep, HT1080-NT tox, HT1080 IDH1KD tx, SW480 rereplic)
c1ccc(-c2nc(NCC3CC3)nc3ccsc23)cc1	none (no result: MCF10A rerep, SW480 rereplic)
Cc1c(C)c(C)c(/C=C/c2ccnc3ccccc23)c(C)c1C	none (no result: MCF10A rerep, HT1080-NT tox, HT1080 IDH1KD tx, SW480 rereplic)
C=CCOc1ccc(Br)cc1/C=C1/SC(=Nc2ccc(C(=O)O)cc2)NC1=O	MCF10A rerep 8.2µM, KB-3-1 cytotox inconclusive
